# Results: paper PMC7862700, “An all-to-all approach to the identification of sequence-specific readers for epigenetic DNA modifications on cytosine”
# Legend:
# Test in all cases: DAPPL (digital affinity profiling via proximity ligation, sequencing); 10 mM Tris-HCl pH 7.5, 50 mM NaCl, 1 mM DTT, 4% glycerol, room temperature, 30 min; GST-TFs on glutathione beads, 16-mer random dsDNA library, 0.1% formaldehyde crosslink after washing; high values mean tight binding
# FLI1 = molecular target: T1, FLI1 (Homo sapiens, UniProt Q01543 1-452); conditions: protein: recombinant; tags: N-terminal GST; dsDNA, one strand shown
# T1 sequence: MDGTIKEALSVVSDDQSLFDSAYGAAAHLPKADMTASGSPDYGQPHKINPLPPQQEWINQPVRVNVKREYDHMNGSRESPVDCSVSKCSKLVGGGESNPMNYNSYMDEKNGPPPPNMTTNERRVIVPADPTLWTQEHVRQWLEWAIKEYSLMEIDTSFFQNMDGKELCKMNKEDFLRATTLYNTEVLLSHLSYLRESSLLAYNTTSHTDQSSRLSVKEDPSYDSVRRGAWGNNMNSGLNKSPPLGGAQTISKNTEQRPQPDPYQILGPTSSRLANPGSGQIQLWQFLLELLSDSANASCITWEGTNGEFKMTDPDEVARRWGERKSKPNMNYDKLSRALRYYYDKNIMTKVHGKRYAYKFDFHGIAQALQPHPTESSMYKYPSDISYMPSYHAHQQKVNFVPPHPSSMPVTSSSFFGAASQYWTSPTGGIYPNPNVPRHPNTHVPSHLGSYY
# Summary of the method: (§1)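 The binding signal reported is, for every hexamer, its read frequency for a factor over its read frequency for the tag-only sample. Reads came from pools of yeast-expressed, GST-fused human transcription factors on glutathione beads, barcoded with DNA and mixed with that sample, which were incubated with 200 nmole of a random double-stranded 16-mer DNA library in Tris/NaCl/DTT/glycerol buffer at room temperature for 30 min. After washing, the pools were crosslinked with 0.1% formaldehyde, proximity-ligated with BsaI/T4 ligase for 1 h at 37 °C, PCR-amplified and sequenced on an Illumina NextSeq500.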
# ELK1 = molecular target: T2, ELK1 (Homo sapiens, UniProt P19419 1-428); conditions: protein: recombinant; tags: N-terminal GST; dsDNA, one strand shown
# T2 sequence: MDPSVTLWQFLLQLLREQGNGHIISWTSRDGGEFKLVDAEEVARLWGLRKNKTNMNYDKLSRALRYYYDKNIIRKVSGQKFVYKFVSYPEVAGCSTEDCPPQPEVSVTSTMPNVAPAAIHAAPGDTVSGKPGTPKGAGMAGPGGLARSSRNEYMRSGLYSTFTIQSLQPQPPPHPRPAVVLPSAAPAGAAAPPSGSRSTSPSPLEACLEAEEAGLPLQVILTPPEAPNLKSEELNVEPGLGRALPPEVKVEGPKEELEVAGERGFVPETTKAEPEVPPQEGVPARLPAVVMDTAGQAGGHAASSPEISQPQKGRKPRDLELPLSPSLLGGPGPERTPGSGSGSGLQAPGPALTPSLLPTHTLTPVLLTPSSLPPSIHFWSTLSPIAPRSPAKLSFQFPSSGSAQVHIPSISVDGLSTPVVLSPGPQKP
# Summary of the method: as §1
# GABPA = molecular target: T3, GABPA (Homo sapiens, UniProt Q06546 1-454); conditions: protein: recombinant; tags: N-terminal GST; dsDNA, one strand shown
# T3 sequence: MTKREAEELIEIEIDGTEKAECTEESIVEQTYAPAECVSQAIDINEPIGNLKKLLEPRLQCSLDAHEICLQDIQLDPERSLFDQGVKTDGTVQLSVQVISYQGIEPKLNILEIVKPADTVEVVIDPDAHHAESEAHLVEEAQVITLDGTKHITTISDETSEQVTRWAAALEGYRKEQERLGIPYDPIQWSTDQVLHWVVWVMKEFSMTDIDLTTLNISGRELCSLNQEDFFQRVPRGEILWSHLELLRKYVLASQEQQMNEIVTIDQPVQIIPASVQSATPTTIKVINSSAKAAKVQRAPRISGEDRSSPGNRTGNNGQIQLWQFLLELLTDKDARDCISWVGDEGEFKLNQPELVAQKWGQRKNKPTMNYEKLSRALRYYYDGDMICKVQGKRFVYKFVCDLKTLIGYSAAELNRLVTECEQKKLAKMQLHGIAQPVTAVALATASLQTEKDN
# Summary of the method: as §1
# ERG = molecular target: T4, ERG (Homo sapiens, UniProt P11308 1-479); conditions: protein: recombinant; tags: N-terminal GST; dsDNA, one strand shown
# T4 sequence: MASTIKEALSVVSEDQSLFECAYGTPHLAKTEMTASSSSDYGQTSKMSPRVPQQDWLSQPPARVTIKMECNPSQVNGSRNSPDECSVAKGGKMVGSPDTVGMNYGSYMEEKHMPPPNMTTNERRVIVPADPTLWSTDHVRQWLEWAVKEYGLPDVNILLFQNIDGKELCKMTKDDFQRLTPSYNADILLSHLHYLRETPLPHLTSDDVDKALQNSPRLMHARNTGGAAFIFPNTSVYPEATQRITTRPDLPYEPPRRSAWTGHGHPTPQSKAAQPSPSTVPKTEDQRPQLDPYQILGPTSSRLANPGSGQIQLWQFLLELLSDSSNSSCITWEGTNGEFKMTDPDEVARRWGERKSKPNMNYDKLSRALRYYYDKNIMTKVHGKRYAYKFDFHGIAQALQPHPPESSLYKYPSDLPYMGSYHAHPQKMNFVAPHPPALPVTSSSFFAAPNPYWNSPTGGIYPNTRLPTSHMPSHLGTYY
# Summary of the method: as §1
# ELF1 = ELF1 (Homo sapiens, UniProt P32519 1-619); conditions: protein: recombinant; tags: N-terminal GST; dsDNA, one strand shown
# ELF1, sequence (P32519 whole entry): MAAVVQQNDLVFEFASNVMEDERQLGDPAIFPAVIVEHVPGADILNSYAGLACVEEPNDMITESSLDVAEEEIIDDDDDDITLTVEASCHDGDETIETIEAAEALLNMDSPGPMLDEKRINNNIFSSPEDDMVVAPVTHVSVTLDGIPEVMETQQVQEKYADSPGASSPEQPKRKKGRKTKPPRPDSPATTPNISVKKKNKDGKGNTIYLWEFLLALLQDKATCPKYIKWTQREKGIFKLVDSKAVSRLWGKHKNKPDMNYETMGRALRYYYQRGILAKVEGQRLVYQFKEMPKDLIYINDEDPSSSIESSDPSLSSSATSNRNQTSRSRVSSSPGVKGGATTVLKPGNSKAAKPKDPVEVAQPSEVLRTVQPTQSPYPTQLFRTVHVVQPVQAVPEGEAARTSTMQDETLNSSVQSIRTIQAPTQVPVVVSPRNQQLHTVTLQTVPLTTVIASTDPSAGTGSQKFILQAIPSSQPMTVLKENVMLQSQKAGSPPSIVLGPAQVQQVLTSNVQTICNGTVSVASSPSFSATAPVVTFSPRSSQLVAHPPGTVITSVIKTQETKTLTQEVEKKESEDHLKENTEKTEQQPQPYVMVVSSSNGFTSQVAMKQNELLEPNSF
# Summary of the method: as §1
# EHF = molecular target: T5, EHF (Homo sapiens, UniProt Q9NZC4 1-300); conditions: protein: recombinant; tags: N-terminal GST; dsDNA, one strand shown
# T5 sequence: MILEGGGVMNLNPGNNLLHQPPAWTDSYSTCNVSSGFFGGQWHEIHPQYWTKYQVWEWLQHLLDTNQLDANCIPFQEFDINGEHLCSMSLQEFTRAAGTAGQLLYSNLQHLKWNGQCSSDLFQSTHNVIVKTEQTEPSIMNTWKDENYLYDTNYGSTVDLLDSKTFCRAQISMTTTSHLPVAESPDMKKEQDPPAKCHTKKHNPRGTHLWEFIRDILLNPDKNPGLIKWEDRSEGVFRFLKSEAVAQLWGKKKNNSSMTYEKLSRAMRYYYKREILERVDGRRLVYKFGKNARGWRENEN
# Summary of the method: as §1
# SPI1 = SPI1 (Homo sapiens, UniProt P17947 1-270); conditions: protein: recombinant; tags: N-terminal GST; dsDNA, one strand shown
# Summary of the method: as §1
# SPIB = SPIB (Homo sapiens, UniProt Q01892 1-262); conditions: protein: recombinant; tags: N-terminal GST; dsDNA, one strand shown
# SPIB, sequence (Q01892 whole entry): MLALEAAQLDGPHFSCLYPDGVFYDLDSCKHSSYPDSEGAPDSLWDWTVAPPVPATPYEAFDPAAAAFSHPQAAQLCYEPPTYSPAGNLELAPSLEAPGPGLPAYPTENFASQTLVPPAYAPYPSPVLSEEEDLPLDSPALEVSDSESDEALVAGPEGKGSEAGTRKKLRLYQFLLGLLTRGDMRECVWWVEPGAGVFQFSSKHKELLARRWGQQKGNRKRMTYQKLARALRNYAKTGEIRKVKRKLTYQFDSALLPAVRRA
# Summary of the method: as §1
# ELK3 = molecular target: T6, ELK3 (Homo sapiens, UniProt P41970 1-407); conditions: protein: recombinant; tags: N-terminal GST; dsDNA, one strand shown
# T6 sequence: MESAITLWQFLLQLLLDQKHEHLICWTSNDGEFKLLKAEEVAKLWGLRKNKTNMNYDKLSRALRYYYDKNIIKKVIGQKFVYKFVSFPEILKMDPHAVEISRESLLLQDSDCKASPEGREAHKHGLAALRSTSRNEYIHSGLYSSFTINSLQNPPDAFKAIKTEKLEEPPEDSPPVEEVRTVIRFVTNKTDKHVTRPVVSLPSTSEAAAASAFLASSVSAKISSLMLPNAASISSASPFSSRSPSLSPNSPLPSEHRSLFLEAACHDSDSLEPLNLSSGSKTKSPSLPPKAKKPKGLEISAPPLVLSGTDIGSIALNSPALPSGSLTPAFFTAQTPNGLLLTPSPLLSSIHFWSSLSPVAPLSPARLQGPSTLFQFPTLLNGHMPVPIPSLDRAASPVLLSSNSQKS
# Summary of the method: as §1
# FEV = molecular target: T7, FEV (Homo sapiens, UniProt Q99581 1-238); conditions: protein: recombinant; tags: N-terminal GST; dsDNA, one strand shown
# T7 sequence: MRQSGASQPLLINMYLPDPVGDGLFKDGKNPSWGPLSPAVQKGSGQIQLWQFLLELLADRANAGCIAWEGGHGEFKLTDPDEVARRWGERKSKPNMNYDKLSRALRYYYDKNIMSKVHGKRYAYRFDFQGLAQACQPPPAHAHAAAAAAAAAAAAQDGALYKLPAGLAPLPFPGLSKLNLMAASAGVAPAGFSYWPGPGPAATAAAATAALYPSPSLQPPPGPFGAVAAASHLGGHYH
# Summary of the method: as §1
# ETV5 = ETV5 (Homo sapiens, UniProt P41161 1-510); conditions: protein: recombinant; tags: N-terminal GST; dsDNA, one strand shown
# ETV5, sequence (P41161 whole entry): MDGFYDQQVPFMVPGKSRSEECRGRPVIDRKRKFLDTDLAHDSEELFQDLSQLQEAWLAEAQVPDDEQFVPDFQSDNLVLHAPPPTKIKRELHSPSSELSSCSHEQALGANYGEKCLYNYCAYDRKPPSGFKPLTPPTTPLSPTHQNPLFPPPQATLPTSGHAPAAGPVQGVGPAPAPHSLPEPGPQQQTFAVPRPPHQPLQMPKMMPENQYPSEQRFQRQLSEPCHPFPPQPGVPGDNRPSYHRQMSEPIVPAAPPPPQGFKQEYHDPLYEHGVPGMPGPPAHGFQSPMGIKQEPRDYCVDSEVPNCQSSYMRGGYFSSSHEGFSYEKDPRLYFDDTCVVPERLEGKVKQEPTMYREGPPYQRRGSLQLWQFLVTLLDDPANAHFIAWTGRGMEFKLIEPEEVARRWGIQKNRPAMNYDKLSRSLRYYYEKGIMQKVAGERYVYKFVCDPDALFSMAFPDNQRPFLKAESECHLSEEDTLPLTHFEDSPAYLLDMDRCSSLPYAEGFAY
# Summary of the method: as §1
# HSF1 = HSF1 (Homo sapiens, UniProt Q00613 1-529); conditions: protein: recombinant; tags: N-terminal GST; chain copies: 3; dsDNA, one strand shown
# HSF1, sequence (Q00613 whole entry): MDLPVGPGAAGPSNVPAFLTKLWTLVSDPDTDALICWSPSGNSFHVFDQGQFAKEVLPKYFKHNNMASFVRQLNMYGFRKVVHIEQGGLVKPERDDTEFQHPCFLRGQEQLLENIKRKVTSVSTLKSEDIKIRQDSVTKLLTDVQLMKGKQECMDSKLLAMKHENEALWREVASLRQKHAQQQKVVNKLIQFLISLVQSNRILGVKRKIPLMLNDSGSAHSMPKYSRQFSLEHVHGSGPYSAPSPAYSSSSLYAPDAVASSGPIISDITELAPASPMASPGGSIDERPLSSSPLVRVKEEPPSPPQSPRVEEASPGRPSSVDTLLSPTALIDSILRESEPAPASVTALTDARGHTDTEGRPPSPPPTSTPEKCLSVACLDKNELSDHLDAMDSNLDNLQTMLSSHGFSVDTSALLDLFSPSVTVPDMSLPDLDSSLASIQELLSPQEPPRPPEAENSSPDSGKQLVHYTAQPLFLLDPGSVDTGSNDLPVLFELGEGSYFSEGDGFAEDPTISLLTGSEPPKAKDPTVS
# Summary of the method: as §1
# SPIC = molecular target: T8, SPIC (Homo sapiens, UniProt Q8N5J4 1-248); conditions: protein: recombinant; tags: N-terminal GST; dsDNA, one strand shown
# T8 sequence: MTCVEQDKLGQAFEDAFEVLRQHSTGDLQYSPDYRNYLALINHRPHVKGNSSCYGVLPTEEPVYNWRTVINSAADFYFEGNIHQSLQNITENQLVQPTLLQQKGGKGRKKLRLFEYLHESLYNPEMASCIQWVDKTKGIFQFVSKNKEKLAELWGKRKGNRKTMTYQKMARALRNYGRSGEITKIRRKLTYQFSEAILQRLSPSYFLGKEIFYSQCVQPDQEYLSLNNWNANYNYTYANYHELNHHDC
# Summary of the method: as §1
# ELF4 = ELF4 (Homo sapiens, UniProt Q99607 1-663); conditions: protein: recombinant; tags: N-terminal GST; dsDNA, one strand shown
# ELF4, sequence (Q99607 whole entry): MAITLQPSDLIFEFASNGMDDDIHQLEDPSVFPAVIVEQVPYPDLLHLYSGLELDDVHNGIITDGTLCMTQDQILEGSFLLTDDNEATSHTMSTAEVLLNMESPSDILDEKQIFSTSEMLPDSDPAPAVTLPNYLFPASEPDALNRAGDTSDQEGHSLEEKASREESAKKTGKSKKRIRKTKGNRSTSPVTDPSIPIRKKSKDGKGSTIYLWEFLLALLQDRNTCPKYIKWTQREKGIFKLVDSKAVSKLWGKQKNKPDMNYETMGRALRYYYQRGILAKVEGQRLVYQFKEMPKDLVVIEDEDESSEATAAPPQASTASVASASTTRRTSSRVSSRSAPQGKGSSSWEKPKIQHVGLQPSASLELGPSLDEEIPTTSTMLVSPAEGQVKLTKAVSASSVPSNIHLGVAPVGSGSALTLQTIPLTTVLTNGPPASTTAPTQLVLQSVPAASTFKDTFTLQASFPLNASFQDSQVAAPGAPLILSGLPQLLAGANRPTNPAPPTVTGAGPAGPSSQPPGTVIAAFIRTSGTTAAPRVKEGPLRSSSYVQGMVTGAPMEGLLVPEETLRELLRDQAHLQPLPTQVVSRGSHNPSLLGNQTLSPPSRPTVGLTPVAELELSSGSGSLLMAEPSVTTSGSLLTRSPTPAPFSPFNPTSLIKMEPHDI
# Summary of the method: as §1
# ELK4 = molecular target: T9, ELK4 (Homo sapiens, UniProt P28324-2 1-405); conditions: protein: recombinant; tags: N-terminal GST; dsDNA, one strand shown
# T9 sequence: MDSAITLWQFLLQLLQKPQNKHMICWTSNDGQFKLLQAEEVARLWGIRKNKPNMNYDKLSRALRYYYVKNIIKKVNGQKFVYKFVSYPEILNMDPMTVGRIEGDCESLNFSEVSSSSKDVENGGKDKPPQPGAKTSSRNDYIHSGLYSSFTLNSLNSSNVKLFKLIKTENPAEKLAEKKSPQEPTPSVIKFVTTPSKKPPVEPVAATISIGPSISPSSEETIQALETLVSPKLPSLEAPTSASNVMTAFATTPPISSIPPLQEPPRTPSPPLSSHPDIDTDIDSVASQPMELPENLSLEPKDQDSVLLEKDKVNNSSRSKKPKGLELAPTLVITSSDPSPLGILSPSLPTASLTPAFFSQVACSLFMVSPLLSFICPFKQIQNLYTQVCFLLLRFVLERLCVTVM
# Summary of the method: as §1
# ETV2 = molecular target: T10, ETV2 (Homo sapiens, UniProt O00321 1-342); conditions: protein: recombinant; tags: N-terminal GST; dsDNA, one strand shown
# T10 sequence: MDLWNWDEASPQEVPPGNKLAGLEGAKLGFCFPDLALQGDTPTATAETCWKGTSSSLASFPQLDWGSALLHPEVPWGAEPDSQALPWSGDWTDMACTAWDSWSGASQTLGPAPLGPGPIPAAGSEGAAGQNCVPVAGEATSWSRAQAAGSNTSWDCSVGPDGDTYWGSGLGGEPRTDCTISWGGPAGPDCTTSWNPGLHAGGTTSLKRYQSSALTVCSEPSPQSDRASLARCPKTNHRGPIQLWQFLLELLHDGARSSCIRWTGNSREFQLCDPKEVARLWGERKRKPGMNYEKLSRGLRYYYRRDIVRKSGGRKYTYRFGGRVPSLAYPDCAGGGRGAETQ
# Summary of the method: as §1
# CRX = CRX (Homo sapiens, UniProt O43186 1-299); conditions: protein: recombinant; tags: N-terminal GST; dsDNA, one strand shown
# CRX, sequence (O43186 whole entry): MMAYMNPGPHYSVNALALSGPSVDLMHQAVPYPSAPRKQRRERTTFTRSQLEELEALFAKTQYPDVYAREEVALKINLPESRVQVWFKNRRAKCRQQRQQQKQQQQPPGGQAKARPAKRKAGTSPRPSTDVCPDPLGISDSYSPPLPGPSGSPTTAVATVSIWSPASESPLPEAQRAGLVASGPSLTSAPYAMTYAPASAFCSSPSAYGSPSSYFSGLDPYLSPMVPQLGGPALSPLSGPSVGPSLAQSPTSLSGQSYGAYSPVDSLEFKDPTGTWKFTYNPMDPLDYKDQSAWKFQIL
# Summary of the method: as §1
# ETV1 = ETV1 (Homo sapiens, UniProt P50549 1-477); conditions: protein: recombinant; tags: N-terminal GST; dsDNA, one strand shown
# ETV1, sequence (P50549 whole entry): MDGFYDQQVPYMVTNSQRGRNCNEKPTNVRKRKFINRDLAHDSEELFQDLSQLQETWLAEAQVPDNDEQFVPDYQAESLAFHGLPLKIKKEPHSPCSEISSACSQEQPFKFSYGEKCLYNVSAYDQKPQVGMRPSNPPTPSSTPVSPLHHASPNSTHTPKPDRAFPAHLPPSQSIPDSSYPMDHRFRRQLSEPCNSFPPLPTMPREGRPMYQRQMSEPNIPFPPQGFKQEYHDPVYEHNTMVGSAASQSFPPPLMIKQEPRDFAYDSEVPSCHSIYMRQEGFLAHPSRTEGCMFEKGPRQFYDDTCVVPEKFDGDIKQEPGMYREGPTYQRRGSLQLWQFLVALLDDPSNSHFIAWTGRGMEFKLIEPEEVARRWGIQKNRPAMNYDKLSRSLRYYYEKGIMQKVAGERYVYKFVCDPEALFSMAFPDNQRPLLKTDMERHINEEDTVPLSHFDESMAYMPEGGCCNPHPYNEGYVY
# Summary of the method: as §1
sequence,measurement,setting,value
ACTCCA,binding signal,FLI1,"1.15 fold enrichment (6-mer frequency, TF over GST control)"
same,binding signal,ELK1,"1.24 fold enrichment (6-mer frequency, TF over GST control)"
same,binding signal,GABPA,"1.29 fold enrichment (6-mer frequency, TF over GST control)"
same,binding signal,ERG,"1.26 fold enrichment (6-mer frequency, TF over GST control)"
same,binding signal,ELF1,"1.21 fold enrichment (6-mer frequency, TF over GST control)"
same,binding signal,EHF,"1.17 fold enrichment (6-mer frequency, TF over GST control)"
same,binding signal,SPI1,"1.23 fold enrichment (6-mer frequency, TF over GST control)"
same,binding signal,SPIB,"1.16 fold enrichment (6-mer frequency, TF over GST control)"
same,binding signal,ELK3,"1.17 fold enrichment (6-mer frequency, TF over GST control)"
same,binding signal,FEV,"1.21 fold enrichment (6-mer frequency, TF over GST control)"
same,binding signal,ETV5,"1.24 fold enrichment (6-mer frequency, TF over GST control)"
same,binding signal,HSF1,"1.14 fold enrichment (6-mer frequency, TF over GST control)"
same,binding signal,SPIC,"1.18 fold enrichment (6-mer frequency, TF over GST control)"
same,binding signal,ELF4,"1.23 fold enrichment (6-mer frequency, TF over GST control)"
same,binding signal,ELK4,"1.05 fold enrichment (6-mer frequency, TF over GST control)"
same,binding signal,ETV2,"1.15 fold enrichment (6-mer frequency, TF over GST control)"
same,binding signal,CRX,"1.06 fold enrichment (6-mer frequency, TF over GST control)"
same,binding signal,ETV1,"1.22 fold enrichment (6-mer frequency, TF over GST control)"
